DT40 TDP1 no CPT: qHTS for Inhibitors of human tyrosyl-DNA phosphodiesterase 1 (TDP1): qHTS in cells in absence of CPT; DT40 Tdp1-/- hTDP1 cells, no CPT, ATP luminescence, 48 h; Potency, µM (top dose mostly 46.2 µM), hits mostly inhibitors; 420,000 compounds, 15% hits; AID 686978, 2013; also: nearly all actives have a fitted effect of over 55% in size
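Luminescent ATP content (CellTiter-Glo) served as the growth readout. Knockout chicken DT40 cells expressing human TDP1 were exposed to compounds without camptothecin for a minimum 48 hr at 37 °C.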
ASM inhibitor: blocks human secretory acid sphingomyelinase | Potency, µM (highest dose often 57.5 µM), most hits filed as inhibitors | 340,000 compounds, 0.006% hits | P17405 | placental ASM, HMU-PC fluorogenic substrate, 60 min
Target sequence (P17405 47-631 limits assumed): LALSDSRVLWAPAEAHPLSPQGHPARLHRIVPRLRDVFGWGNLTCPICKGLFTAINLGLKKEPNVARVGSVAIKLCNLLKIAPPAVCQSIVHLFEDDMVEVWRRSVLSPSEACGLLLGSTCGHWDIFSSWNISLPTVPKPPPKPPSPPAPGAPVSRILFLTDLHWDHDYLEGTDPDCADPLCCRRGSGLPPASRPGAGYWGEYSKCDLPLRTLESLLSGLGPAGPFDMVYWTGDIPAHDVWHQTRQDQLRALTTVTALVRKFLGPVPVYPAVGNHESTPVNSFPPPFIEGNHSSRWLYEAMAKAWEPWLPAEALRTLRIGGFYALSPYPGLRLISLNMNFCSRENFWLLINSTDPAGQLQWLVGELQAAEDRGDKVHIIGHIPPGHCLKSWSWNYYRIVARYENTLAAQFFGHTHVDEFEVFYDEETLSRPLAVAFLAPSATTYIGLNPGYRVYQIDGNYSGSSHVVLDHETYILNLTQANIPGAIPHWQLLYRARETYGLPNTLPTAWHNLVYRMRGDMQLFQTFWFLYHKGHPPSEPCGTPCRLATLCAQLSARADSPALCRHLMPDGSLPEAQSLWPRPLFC
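Fluorescence read-out (Ex 386 nm, Em 447 nm) after stopping the reaction at pH 10. Enzyme: ASM from human placenta; substrate HMU-PC0, 9 uM final; 60 min, 37 °C. Compound preincubation 10 min, ambient temperature.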
HepG2 viability: HepG2 cytotoxicity, counter-screen for TGF-b inhibitors. HepG2 CAGA-GFP viability, ATP luminescence, 18 h. Potency, µM (doses to about 46.1 µM), hits mostly cytotoxic. 410,000 compounds, 0.76% hits
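HepG2 CAGA-GFP cells (1000/well, DMEM with 1% FBS) received compound, then TGF-beta at 500 pg/mL final, and were incubated 18 hours at 37 degrees C. Viability was read by CellTiter-Glo luminescence. Media-only wells were set as complete cell-killing and DMSO as no toxicity.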
DT40 TDP1 CPT: DT40-hTDP1 cell growth loss with CPT; chicken DT40 Tdp1-/-;hTDP1 cells + 20 nM CPT, ATP luminescence, 48 h; Potency, µM (series often up to 46.2 µM), usual class: inhibitors; AID 686979; 420,000 compounds, 12% hits; also: nearly all actives have a fitted effect of over 55% in size
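Cell growth measured by CellTiter-Glo luminescence after a minimum 48 h, 37 C compound exposure with 20 nM CPT in Tdp1-knockout DT40 cells stably expressing hTDP1, seeded 400/well; qHTS titration format.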
TGFb inhibitor: inhibitors of TGF-b signaling. HepG2 CAGA-GFP TGF-b/SMAD3 reporter, GFP fluorescence, 18 h; TGF-beta stimulated, 500 pg/mL final. Potency, µM (highest dose often 46.1 µM), most hits filed as inhibitors. 410,000 compounds, 1.2% hits; also: nearly all actives have a fitted effect of over 65% in size
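GFP signal (ex488/em500-530) from TGF-beta-stimulated HEPG2 CAGA-GFP cells, 500 pg/mL final, 18 h at 37 degrees C in DMEM plus 1% FBS, normalized to unstimulated and DMSO-stimulated controls.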
IL1B secr inh: inflammasome signaling inhibition, IL-1 beta readout; THP-1 LPS/ATP IL-1B secretion, AlphaLISA, 16 h; hits give low values; activity change, % at 57.5 µM; 360,000 compounds, 4.7% hits; AID 743279; in the data active = activity change below about -50%; inconclusive = mostly about -30% to -49%
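Secreted IL-1B measured by AlphaLISA bead assay after 16 h compound exposure of THP-1 cells; compounds (final up to 57.5 uM) added 1 h before LPS (250 ng/mL) and ATP (1.25 mM) stimulation; lower signal means less secretion.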
Numbers stand for hits; . = inactive; ? = inconclusive; / = no result given; ! = a repeat was not active. Sampled rows, rich in hits. Any-hit rate of the full collection: about 19%. Unless noted, calls follow the shape of the dose curve; as a rule, active = well fitted curve in the direction sought with a large enough effect; inconclusive = small, poorly fitted or top-dose-only effect, or another doubt; inactive = no such curve, though single readings can be large; an effect the other way counts as inactive or inconclusive.

SMILES	DT40 TDP1 no CPT	ASM inhibitor	HepG2 viability	DT40 TDP1 CPT	TGFb inhibitor	IL1B secr inh
CCO[C@H](Cc1ccc(OCCc2ccc(OS(C)(=O)=O)cc2)cc1)C(=O)O	.	/	/	.	/	/
CC(C)[C@H](NC(=O)c1ccc(Cl)cc1)C(=O)Nc1cccc(S(=O)(=O)N2CCOCC2)c1	.	/	.	.	.	.
COc1ccc(C(=O)NCc2ccccc2)cc1S(=O)(=O)N1CCCc2ccccc21	?	.	.	16µM	.	.
Cc1ccc(NC(=O)c2ccc3ccccc3n2)cc1S(=O)(=O)N1CCOCC1	15µM	.	.	?	?	.
Cc1csc2nc(-c3cccc(NC(=O)C(C)C)c3)cn12	?	/	.	?	.	/
O=C(O)c1ccccc1-c1ccccc1C(=O)Nc1ccc(F)cc1	.	.	.	.	.	.
Cc1ccc(C(=O)Nc2cccc(C(F)(F)F)c2)cc1Nc1cnccn1	16µM	.	.	23µM	?	.
CC(=O)c1cccc(NC(=S)N2CCN(S(=O)(=O)c3ccc(F)cc3)CC2)c1	.	.	.	.	.	.
CCOC(=O)c1cc(-c2ccc(OC)c(S(=O)(=O)N3CCN(c4ccccc4)CC3)c2)on1	20.6µM	/	.	16.4µM	.	/
CCCOc1ccc(CN2C(=O)C(=O)c3cccc(C)c32)cc1	1.8µM	/	.	1.3µM	16µM	/
CCC(=O)N1CCC1(C)C(=O)Nc1ccc2nc(C)ccc2c1 (stereo not given)	?	/	.	.	.	.
OCCN1CCN(C(c2ccc(Cl)cc2Cl)c2sc3nc(-c4ccco4)nn3c2O)CC1 (stereo not given)	.	/	.	.	.	/
CC1CCN(CCOc2cccc(Br)c2)CC1	.	.	.	.	.	.
Cc1cc(C)c(NC(=O)COCc2cc(-c3cccs3)on2)c(C)c1	?	/	.	18µM	.	/
COc1cc(/C=C2\CCC/C(=C\c3ccc(O)c(OC)c3)C2=O)ccc1O	8.2µM	.	10µM!	7.1µM	?	-95
Cc1ccc(CCNC(=O)c2ccc(Nc3nc4ccccc4n4nnnc34)cc2)cc1	18µM	/	.	?	.	/
COc1ccc(O)c(/C=c2/sc3nc4cc(C)c(C)cc4n3c2=O)c1	16µM	.	.	16µM	?	.
Nc1c(N(Cc2ccco2)C(=O)COc2ccccc2Cl)c(=O)[nH]c(=O)n1Cc1ccccc1	.	.	.	.	.	.
COc1ccc2c(c1)[N+](C)(C)C(C)(C)C=C2C	?	.	.	?	.	.
CCN(CC)c1ccc(/C=C/C2=C3C=CC=CC3NC=C2)cc1 (stereo not given)	14µM	/	.	?	.	/
CCc1nn(CC(=O)NC(C)CC)c(=O)c2cc3occc3n12 (stereo not given)	.	/	.	.	?	/
CCOC(=O)Cn1nnc2c(sc3nc4c(c(-c5ccc(Cl)cc5)c32)CCC4)c1=O	16.4µM	?	.	?	.	.
CCOc1ccc(-n2cnc3sc4c(c3c2=O)CCCC4)cc1	?	.	.	?	.	-63
CCN1CCN(Cc2ccc(NC(=O)c3cc(NC(=O)c4cnnc5ccccc45)cc(OC)c3)cc2C(F)(F)F)CC1	6.5µM	.	18µM!	8.2µM	?	.
CCc1nnc(NC(=O)Cc2ccc(S(=O)(=O)N3CCCCC3)cc2)s1	.	.	.	.	.	.
Brc1ccc2c(c1)CN1CCCC1=N2	21µM	.	.	13µM	.	.
O=C(NCC1CCCO1)c1ccc([N+](=O)[O-])o1 (stereo not given)	.	.	.	?	12.6µM	?

Source: PubChem BioAssay
